Only some compounds are listed: those with a hit (about 2.9% of all), similar ones and a draw of the others.
POLI inh: qHTS for Inhibitors of Polymerase Iota; Pol iota fluorescent replication assay, 10 min; Potency, µM (highest dose often 115 µM), usual class: inhibitors; DNA polymerase iota (Homo sapiens), Q9UNA4; AID 588590, 2011; actives 1% (n = 390,000)
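Pol iota at 10 nM preincubated 15 min with compounds at room temperature; reaction started with fluorescent substrate, 50 nM final. Fluorescence read kinetically at 0 and 10 min; buffer-only wells as negative control.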
Pol beta inh: qHTS Assay for Inhibitors of DNA Polymerase Beta; P06746; Pol beta primer extension/strand displacement, fluorescence kinetic; Potency, µM (series often up to 114 µM), hits mostly inhibitors; actives 1.3% (n = 340,000); AID 485314, 2010
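Pol beta (10 nM) was preincubated with compound for 15 min at room temperature. The reaction was then started with 50 nM substrate and read immediately and after a further 10 min at room temperature.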
Pol eta inh: qHTS for Inhibitors of Polymerase Eta. actives 1.2% (n = 390,000). AID 588591, 2011. recombinant Pol eta, fluorescent DNA replication assay. DNA polymerase eta (Homo sapiens), Q9Y253. Potency, µM (titrated, usually from 114 µM), hits mostly inhibitors
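Pol eta (10 nM) was preincubated with compounds for 15 min at room temperature, after which fluorescent replication substrate (50 nM final) was added to start the reaction. Fluorescence was read kinetically at 0 and 10 min.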
PI5P4K alpha inh: qHTS for Inhibitors of phosphatidylinositol 5-phosphate 4-kinase (PI5P4K); Phosphatidylinositol 5-phosphate 4-kinase type-2 alpha (Homo sapiens), P48426; PI5P4Kalpha enzyme, ADP-Glo luminescence, 60 min; stronger effect = lower value; max response, %; actives 1.2% (n = 330,000); AID 652105, 2013; active = max response of -50% or lower; inconclusive = between -30% and -50%; inactive = -30% or higher; note: value at the top dose of about 77 µM
Target sequence (P48426 whole entry, looked up): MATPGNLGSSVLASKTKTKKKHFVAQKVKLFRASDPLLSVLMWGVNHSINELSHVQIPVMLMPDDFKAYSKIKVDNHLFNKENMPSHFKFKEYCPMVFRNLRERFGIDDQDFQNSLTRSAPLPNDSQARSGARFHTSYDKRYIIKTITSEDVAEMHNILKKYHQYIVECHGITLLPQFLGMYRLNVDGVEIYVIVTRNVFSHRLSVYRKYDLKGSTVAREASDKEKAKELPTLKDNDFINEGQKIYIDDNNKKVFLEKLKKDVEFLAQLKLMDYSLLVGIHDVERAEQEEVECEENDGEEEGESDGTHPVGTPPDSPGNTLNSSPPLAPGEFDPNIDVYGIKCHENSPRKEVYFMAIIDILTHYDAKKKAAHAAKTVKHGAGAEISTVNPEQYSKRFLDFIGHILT
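Luminescence from ADP-Glo served as readout of PI5P4Kalpha activity in a qHTS format. Reaction: enzyme, substrate, compound, ATP at 5 microM final, 60 min at RT.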
Pol kappa inh: qHTS for Inhibitors of Polymerase Kappa; actives 0.53% (n = 400,000); AID 588579, 2011; DNA polymerase kappa (Homo sapiens), Q9UBT6; purified Pol kappa, fluorescent DNA synthesis assay, 10 min; Potency, µM (series often up to 107 µM), hits mostly inhibitors
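Kinetic fluorescence readout at 0 and 10 min followed reaction start with substrate at 50 nM final. Beforehand, enzyme (10 nM Pol kappa) stood 15 min with compound at room temperature; buffer-only wells were negative controls.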
12-LOX inh: Primary qHTS assay for inhibitors of human arachidonate 12S-lipoxygenase (ALOX12): Round 2 | purified 12hLO, xylenol orange hydroperoxide absorbance | actives 1.1% (n = 580,000) | Potency, µM (doses to about 108 µM), most hits filed as inhibitors
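Purified human 12hLO at 150 nM in 25 mM Hepes, 0.01% Triton X-100, pH 7.0, preincubated 15 min at room temperature with compound. Reaction started with 40 uM arachidonic acid, 30 min at room temperature. Hydroperoxide measured by Fe-xylenol orange, 573/405 nm absorbance ratio.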
Each line names hits and unclear results; the compound was inactive in the other large screens; ! = a repeat was not active. Unless noted, calls come from the whole dose curve; as a rule, active = well fitted inhibition curve with a large enough effect; inconclusive = small, poorly fitted or top-dose-only effect, or another doubt; inactive = no such curve, though single readings can be large or run the other way.

O=C(CCCn1c(=O)c2cccn2c2ccccc21)Nc1cccc(Cl)c1	Pol beta inh 45µM (no result: Pol eta inh, PI5P4K alpha inh)
O=c1cc(O)nc(SCc2ccccc2)n1-c1ccc(Cl)cc1	PI5P4K alpha inh inconclusive, Pol kappa inh inconclusive, 12-LOX inh 44.7µM
COc1ccc(N2CC(C)(NC(C)=O)C2)cc1	none (no result: POLI inh, Pol beta inh, Pol eta inh, PI5P4K alpha inh, Pol kappa inh)
CCCC[C@@H]1C[C@H]1[C@@H](NC(=O)c1ccco1)c1ccc(C(=O)OC)cc1	Pol eta inh 32µM, PI5P4K alpha inh inconclusive, 12-LOX inh inconclusive (no result: Pol beta inh)
CC(C)c1cccc(C(C)C)c1OC(=O)NC(=O)c1c(F)cccc1F	none
CCOC(=O)Cc1nnc(NC(=O)c2ncn[nH]2)s1	POLI inh 7.1µM
COC(=O)C1CN(Cc2ccc(OC)cc2)CCS(=O)(=O)N1Cc1cn(Cc2ccc(C)cc2)nn1 (centres undefined)	none (no result: POLI inh, Pol beta inh, Pol eta inh, PI5P4K alpha inh, Pol kappa inh)
O=C(Cc1ccccc1)OCC(=O)c1ccc(-c2ccccc2)cc1	none (no result: POLI inh, Pol beta inh, Pol eta inh, PI5P4K alpha inh, Pol kappa inh)
Cn1c(-c2ccc(Br)cc2)cnc1NCc1ccc(C#N)cc1	12-LOX inh 2.51µM
CCc1ccc(C(=O)CSc2n[nH]c(C)n2)cc1	POLI inh inconclusive, PI5P4K alpha inh -57
Oc1ccc(/C=N/NC(=S)Nc2cccnc2)cc1O	POLI inh 3.55µM, Pol beta inh inconclusive, Pol eta inh inconclusive, Pol kappa inh inconclusive, 12-LOX inh inconclusive
O=S(=O)(c1ccc(NC(=S)N/N=C/c2ccc(O)c(O)c2)cc1)N1CCOCC1	POLI inh 20µM, Pol kappa inh inconclusive, 12-LOX inh inconclusive
O=[N+]([O-])c1ccccc1-c1ccc(C(=S)N2CCCC2)o1	POLI inh inconclusive, PI5P4K alpha inh inconclusive, 12-LOX inh 39.8µM
CC12CCC3c4ccc(O)c([N+](=O)[O-])c4CCC3C1CCC2=O (centres undefined)	PI5P4K alpha inh -59 (no result: POLI inh, Pol beta inh, Pol kappa inh)
Cc1cc(C)nc(Nc2ccc(O)cc2)n1	none
Cc1nc(N=Nc2cc(S(=O)(=O)O)c3cc([N+](=O)[O-])cc(S(=O)(=O)O)c3c2)c(COP(=O)(O)O)c(C=O)c1O	POLI inh 5µM, Pol beta inh 2.8µM, Pol eta inh 0.63µM, Pol kappa inh 9.5µM (no result: PI5P4K alpha inh)
CC(=O)C1=C(C)N(Cc2ccccc2)C(=O)N[C@H]1c1cccc(F)c1	none (no result: Pol beta inh)
COc1cc(CNC(C)C)cc(OC)c1	none (no result: POLI inh, Pol beta inh, Pol eta inh, PI5P4K alpha inh, Pol kappa inh)
Clc1cccc(-c2noc(-c3ccc[nH]3)n2)c1	12-LOX inh 45µM (no result: POLI inh, Pol beta inh, Pol eta inh, PI5P4K alpha inh, Pol kappa inh)
O=C(Cc1cccc(C(F)(F)F)c1)NC1(c2ccccc2)CCC1	12-LOX inh 35µM (no result: POLI inh, Pol beta inh, Pol eta inh, PI5P4K alpha inh, Pol kappa inh)
COc1ccc(Nc2c3c(nc4ccc(NC(=O)/C=C/c5cc(OC)c(OC)c(OC)c5)cc24)CCCC3)cc1OC	POLI inh inconclusive, Pol kappa inh inconclusive (no result: PI5P4K alpha inh)
O=C(CBr)c1ccc(Oc2ccc(C(=O)C[n+]3cccc(Br)c3)cc2)cc1	POLI inh 79µM (no result: Pol beta inh, Pol eta inh, PI5P4K alpha inh, 12-LOX inh)
COc1cc(C(=O)N2N=C(C)CC2(O)C(F)(F)F)cc(OC)c1OC (centres undefined)	none (no result: POLI inh, Pol beta inh, Pol eta inh, PI5P4K alpha inh, Pol kappa inh)
COc1ccc(-c2ocnc2C(=O)Nc2cccc(Cl)c2C)cc1	none (no result: POLI inh, Pol beta inh, Pol eta inh, PI5P4K alpha inh, Pol kappa inh)
COc1ccc2[nH]c(=O)c(-c3nnn(-c4ccc(F)cc4)n3)cc2c1	12-LOX inh 10µM (no result: Pol beta inh)
COc1ccc(CCn2c(C)cc(C(=O)COC(=O)c3ccc(NC(=O)CC#N)cc3)c2C)cc1	POLI inh inconclusive, Pol eta inh 79.4µM, PI5P4K alpha inh -50.3, Pol kappa inh inconclusive (no result: 12-LOX inh)
COc1ccc(/C=C/C(=O)NCCSCc2ccco2)cc1OC	POLI inh 71µM
CC(=O)Oc1cccc(N2C(=O)c3ccc(C(=O)O)cc3C2=O)c1	none (no result: PI5P4K alpha inh)
COc1ccc(C)cc1-n1c(SCC(=O)NC2CC2)nc2ccccc2c1=O	none (no result: Pol beta inh)
O=c1c(-c2ccc(Cl)cc2)coc2c(CN3CCCCC3)c(O)ccc12	POLI inh 32µM
Cc1cn2c(N)c(C=C3C=C(Cl)C(=O)C(Cl)=C3)c(=O)nc2s1	Pol eta inh inconclusive, PI5P4K alpha inh -78.1
CC1=CC(C)(C)NC(=S)N1c1ccccc1C	none
COc1cccc(-c2noc(-c3ccc(S(=O)(=O)N4CCCC4)o3)n2)c1	none (no result: POLI inh, Pol beta inh, Pol eta inh, PI5P4K alpha inh, Pol kappa inh)
COc1cccc(NC(=O)CN(C)C(=O)c2cc3c(s2)CCC(C)C3)c1 (centres undefined)	none (no result: Pol beta inh)
